hgDAF12 agonist = H. glycines DAF-12 receptor agonists, primary screen, cell-based, luminescence, HEK293, GAL4 fusion, UAS-luciferase; Nuclear hormone receptor DAF-12 (Heterodera glycines), GAL4 fusion; HEK293 GAL4-hgDAF12 UAS-luciferase reporter, agonist luminescence; normalized to butyrate control; activation, % at 6.8 µM; hit rate 1.8% among 370,000; AID 687014, 2013;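 active = activation above a cutoff set at the mean of all screened compounds plus 3 SD, cut at about 10% in these data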;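 note: 0% = DMSO wells and 100% = sodium butyrate wells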
DAX1 inh-1 = DAX1 (NR0B1) inhibitors, primary screen, cell-based, HEK293, Gal4-DAX1, luciferase luminescence; hit rate 0.99% among 340,000; Nuclear receptor subfamily 0 group B member 1 (Homo sapiens), P51843; HEK293 Gal4-DAX1 luciferase reporter; inhibition, % at 6.75 µM;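 active = inhibition above the mean over all tested compounds plus 3 SD, cut at about 4.2% in these data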;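 note: 0% = DAX1-transfected cells with DMSO and 100% = empty-vector control cells with DMSO; inhibition shows as a rise in luminescence from relieved DAX1 repression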
Target sequence (P51843 207-470 limits assumed): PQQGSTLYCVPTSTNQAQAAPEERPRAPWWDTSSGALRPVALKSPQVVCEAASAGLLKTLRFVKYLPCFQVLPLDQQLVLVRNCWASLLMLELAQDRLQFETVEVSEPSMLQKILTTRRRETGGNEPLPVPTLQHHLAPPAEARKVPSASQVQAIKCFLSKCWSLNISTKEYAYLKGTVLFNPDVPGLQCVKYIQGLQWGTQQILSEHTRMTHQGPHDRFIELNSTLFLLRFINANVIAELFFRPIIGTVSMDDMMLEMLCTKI
SMARCA2 act = SMARCA2 (BRM) function activators, primary screen, cell-based, luminescence, high throughput; MG213 cells, MMTV-luciferase reporter, dexamethasone, overnight; activation, % at 9.1 µM; hit rate 1% among 370,000; AID 652017, 2013; in the data active = activation above about 7.8%;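 note: 0% = vehicle wells and 100% = reference activator wells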
hcDAF12 agonist = H. contortus DAF-12 nuclear receptor activators, primary screen, cell-based, luminescence, HEK293, lit1-tk-luc reporter | hit rate 1.4% among 370,000 | HEK293 hcDAF-12 lit1-tk-luc reporter; 0% DMSO, 100% Δ7-dafachronic acid | activation, % at 6.8 µM;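 active = activation above the mean of all tested compounds plus 3 SD, cut at about 5.5% in these data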;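 note: 100% = response to 3 µM Δ7-dafachronic acid high control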
DAX1 inh-2 = DAX1 (NR0B1) inhibitors on StAR promoter, primary screen, cell-based, luminescence, SF-1 (NR5A1), full-length DAX-1; AID 652010, 2013; HEK293T StAR-luciferase reporter, SF-1/DAX-1 repression relief; hit rate 1.1% among 370,000; inhibition, % at 6.8 µM;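 active = inhibition above the mean over all tested compounds plus 3 SD, cut at about 3.6% in these data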;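 note: 0% = DAX-1 cells with DMSO and 100% = cells lacking DAX-1 with DMSO; higher inhibition means more luminescence from relief of DAX-1 repression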
ssDAF12 agonist = S. stercoralis DAF-12 nuclear receptor activators, primary screen, cell-based, luminescence, HEK293, GRIP1 co-expression, lit1-tk-luc; Nuclear hormone receptor DAF-12 (Strongyloides stercoralis); HEK293 ssDAF-12/GRIP1 lit1-tk-luc reporter; % of 3 µM dafachronic acid response; activation, % at 6.8 µM; hit rate 1% among 370,000; AID 652126, 2013;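 active = activation above the mean over all tested compounds plus 3 SD, cut at about 0.9% in these data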;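 note: 0% = DMSO-only wells and 100% = 3 µM delta7-dafachronic acid wells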
LXRb hcDAF ctr = LXR agonists, Gal4 luciferase reporter, confirmation, counter-screen for hcDAF-12 agonist project, cell-based, luminescence, HEK293, H. contortus campaign; shares compounds with hcDAF12 agonist; HEK293 Gal4-LXR tk-luc reporter, 24 h; normalized: DMSO 0%, positive control 100%; activation, % at 6.8 µM; 3,400 tested, under 10 active; AID 743027, 2013;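 active = mean percent activation of the reporter above a cutoff set as the average over tested compounds plus their standard deviation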
Target sequence (P55055 whole entry, looked up, the tested form may be a part): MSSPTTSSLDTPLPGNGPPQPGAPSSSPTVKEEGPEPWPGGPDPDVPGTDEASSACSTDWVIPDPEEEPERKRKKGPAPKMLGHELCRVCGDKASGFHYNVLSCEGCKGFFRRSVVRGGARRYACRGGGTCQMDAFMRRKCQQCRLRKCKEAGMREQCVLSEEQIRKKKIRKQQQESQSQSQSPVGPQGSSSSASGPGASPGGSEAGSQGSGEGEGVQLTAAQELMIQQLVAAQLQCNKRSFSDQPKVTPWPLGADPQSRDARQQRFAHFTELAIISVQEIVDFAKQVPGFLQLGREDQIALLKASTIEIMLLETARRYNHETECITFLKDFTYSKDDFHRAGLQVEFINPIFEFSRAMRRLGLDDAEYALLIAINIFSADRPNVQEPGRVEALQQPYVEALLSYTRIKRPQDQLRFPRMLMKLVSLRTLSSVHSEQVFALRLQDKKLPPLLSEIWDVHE
hcDAF12 ag = H. contortus DAF-12 receptor agonists, confirmation, cell-based, luminescence, HEK293, lit1-tk-luc, triplicate | activation, % at 6.8 µM | hit rate 61% among 3,400 | shares compounds with hcDAF12 agonist | HEK293 hcDAF-12 lit1-tk-luc reporter; % of Δ7-dafachronic acid response;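 active = mean activation across triplicate tests above the threshold derived from the earlier primary screen, cut at about 5.5% in these data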;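 note: 0% = DMSO only wells and 100% = 3 µM Δ7-dafachronic acid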
* marks the source's active call; other numbers are inactive results; x = no result given. In the library only some 4.8% were active in any assay of this set; here they are far more common.

SMILES	hgDAF12 agonist	DAX1 inh-1	SMARCA2 act	hcDAF12 agonist	DAX1 inh-2	ssDAF12 agonist	LXRb hcDAF ctr	hcDAF12 ag
CCC(=O)Nc1ccc(NC(=O)c2ccccc2)nc1	11.3*	0.4	5.0	7.0*	4.1*	1.0*	1.1	3.5
Cc1cc(C)nc(SCC(=O)OCC(=O)Nc2nc3ccccc3s2)n1	4.0	-1.0	6.5	8.5*	0.3	-0.3	0.1	6.5*
CCn1ncc(/C=N/NC(=O)c2cc(Cl)ccc2OC)c1C	0.3	0.0	-1.0	8.3*	-0.2	-0.7	-0.2	0.9
O=C(CCCCl)Oc1ccc2cc(-c3ccc4ccccc4n3)c(=O)oc2c1	3.6	0.1	6.2	8.4*	0.8	-0.4	0.5	5.0
c1ccn(-c2ccc(-c3ccn[nH]3)cc2)c1	13.4*	3.5	6.4	10.5*	2.4	2.2*	0.8	4.4
Cc1ccc(Nc2nc(N/N=C/c3c[nH]c4ccccc34)nc(N3CCOCC3)n2)cc1	1.1	-0.7	3.1	7.5*	0.3	1.1*	-0.5	-1.3
COc1ccc(/C=N/NC(=S)Nc2cccc(C(=O)O)c2)cc1OC	-0.6	-3.1	-1.3	-1.0	0.5	-0.3	x	x
Nc1cc(N)nc(SCc2ccccc2)n1	7.2	2.8	5.3	0.6	2.1	-0.7	x	x
CCOC(=O)N1CCN(C(=O)c2cc3c(=O)n4cccc(C)c4nc3s2)CC1	1.8	2.2	-0.5	7.4*	0.1	-0.4	-0.4	3.4
O=[N+]([O-])c1ccc(Nc2nc(Cl)nc(NCCO)n2)cc1	1.8	-1.0	-4.8	6.8*	1.6	0.6	-0.1	4.7
O=C(Nc1ccc(Oc2ccccc2)cc1)C1CCCO1 (stereo not given)	4.7	0.0	2.0	0.7	1.2	-0.3	x	x
CC(C)(C)c1ccc(C(=O)NCCC(=O)N2CCCC2)cc1	12.3*	3.0	0.8	7.0*	1.7	0.4	0.9	4.9
COc1ccc(NC(=O)NC(=O)c2ccccc2)cc1	2.6	1.6	6.8	2.0	0.1	0.3	x	x
CC1(C(=O)Nc2cccc(NS(C)(=O)=O)c2)Cc2c(-c3cccc(C(N)=O)c3)ccnc2O1 (stereo not given)	0.0	x	3.8	-0.4	0.0	-1.8	x	x
COc1ccccc1-n1cc(C(=O)NCC(=O)N2CCN(c3ccccn3)CC2)c2ccccc2c1=O	8.6	0.6	2.2	1.2	-0.6	-1.1	x	x
Cc1ccc(C(=O)c2c3ccc(C(F)(F)F)cc3[n+]([O-])n2CCC(N)=O)cc1	0.9	1.0	0.6	7.8*	-0.1	-0.2	-0.2	1.9
Cc1ccccc1NS(=O)(=O)c1ccc(C(=O)NCC2CCCO2)cc1 (stereo not given)	-2.9	0.3	-4.1	-2.0	-2.5	-1.1	x	x
Cn1cc(CNC(=O)c2ccc3nc(Cc4ccccc4F)oc3c2)cn1	4.3	0.8	2.4	3.1	1.4	0.0	x	x
COc1ccc(S(=O)(=O)CCC(=O)NC2CCCCC2)cc1	-0.8	0.3	2.2	0.7	-0.6	-0.2	x	x
Cn1ncc(Cl)c1C(=O)Nc1nc2ccc(Cl)cc2s1	12.2*	3.5	3.4	8.5*	1.9	1.1*	1.2	10.2*
C/C(=N\NC(=O)c1ccc(Cl)c(Cl)c1)c1ccc(Br)s1	3.0	1.1	-0.6	2.8	0.1	-1.2	x	x
Cc1cc(NC(=O)CCl)n(-c2nc3ccccc3s2)n1	-0.4	-1.1	2.9	6.8*	0.9	0.4	0.1	5.1
N#Cc1cccc(C(=O)OCC(=O)N2CCCc3ccccc32)c1	-0.8	0.2	3.7	2.8	1.6	-0.4	x	x
CCN(CC)C(=O)C1CCCN(Cc2ccc3ccccc3c2)C1 (stereo not given)	-0.1	0.2	0.2	0.0	-0.7	-1.0	x	x
Cc1nc2c(-c3ccccc3)cnn2c(N2CCOCC2)c1C	12.8*	2.6	4.3	12.4*	2.6	0.1	1.4	9.0*
SMILES	hgDAF12 agonist	DAX1 inh-1	SMARCA2 act	hcDAF12 agonist	DAX1 inh-2	ssDAF12 agonist	LXRb hcDAF ctr	hcDAF12 ag
Cc1ccc(S(=O)(=O)N2[C@H](CC(=O)OCc3ccccc3)OC[C@@H]2C)cc1	0.4	x	-3.7	-0.5	-1.1	-1.5	x	x
O=C(OCC#CCSc1nnc(-c2cccc3ccccc23)o1)c1csc2ccccc12	-2.4	x	x	-1.6	x	-1.9	x	x
Cc1ccccc1NC(=O)C(=O)Nc1ccccc1C	9.3	1.9	2.5	8.3*	1.2	0.0	0.7	4.8
COC(=O)c1c(C)[nH]c(C=O)c1-c1ccccc1	0.1	x	2.5	0.1	0.4	-0.7	x	x
O=C(CCn1c(=S)oc2ccccc21)Nc1cccc(F)c1	-0.7	-0.9	-4.4	7.5*	-0.2	-1.3	-0.6	-1.6
O=C(COC(=O)/C=C/c1ccco1)NCc1ccc(Cl)cc1	-0.6	0.8	-4.1	0.3	-0.3	-0.5	x	x
O=C(Nc1ccccn1)c1ccco1	3.2	2.8	2.3	8.5*	1.2	-0.9	0.3	2.5
CC(CN1CCCCC1)OC(=O)c1ccc2c(c1)OCCO2 (stereo not given)	6.6	-0.3	1.3	4.0	1.0	-0.5	x	x
CCOC(=O)c1c(C)oc2c1c(C(c1ccccc1)N1CCOCC1)c(O)c1ccccc12 (stereo not given)	12.9*	4.2*	4.4	10.8*	4.0*	1.0*	0.6	7.3*
CCCNS(=O)(=O)c1cc(CN2C(=O)c3cccnc3C2=O)ccc1OC	-0.5	-0.8	-0.8	-0.3	0.1	-1.2	x	x
C/C(=N\NC(=O)c1c[nH]c2ccccc12)c1ccc2c(c1)OCO2	7.6	-1.3	4.0	7.2*	1.1	0.5	0.0	0.4
CC(C)N=Cc1c(O)[nH]c2ccccc12	1.7	0.5	-2.0	1.1	0.1	-0.6	x	x
Cc1cncc(N2CCN(c3ccccn3)CC2)n1	1.4	x	0.1	0.3	-0.6	-1.6	x	x

Bioassay records (PubChem BioAssay)
